Laboratory results: PubChem BioAssay (EPA / NIEHS)
Several values for one entry are separate records, joined by “and”; a condition that tells them apart may be missing. Equal values may be shown once. More than one record can exist for a structure, and the calls need not agree. Activity calls are given as the source filed them. The calls were made as follows: active = hit-call score of the fitted dose curve at least 0.9, where 1 is the maximum; inactive = score below 0.9.

Test system: not listed separately
Experiment: ATG_GLI_CIS: Attagene CIS-FACTORIAL HepG2 Assay for human Zinc Finger Protein GLI1 (AID 2282945)
Settings: HepG2, Attagene cis-factorial reporter mRNA, GLI element; actives raise or lower the signal
Outline: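 HepG2 cells transiently transfected with cis-promoter multiplexed reporter units report endogenous transcription factor activity. After 24 h chemical exposure, reporter mRNA was quantified by RT-PCR, 6-FAM labelling, HpaI digestion and capillary electrophoresis, with bidirectional fitting against DMSO.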

outcome, inactive:
COC(=O)[C@H]1[C@H]2C[C@@H]3c4[nH]c5cc(OC)ccc5c4CCN3C[C@H]2C[C@@H](OC(=O)c2cc(OC)c(OC)c(OC)c2)[C@@H]1OC
CC(COCC(C)OC(=O)c1ccccc1)OC(=O)c1ccccc1 (centres undefined)
COc1ccc(C(=O)Nc2nc3ccccc3c(NCc3ccccc3)c2C#N)cc1
Oc1ccc(O)cc1
O=C1O[C@H]([C@H](O)CO)C(O)=C1O
O=[Si]=O
O=C(O)c1cccnc1
CC(=O)O
CC(=O)O[C@]1(C(C)=O)CC[C@H]2[C@@H]3C=C(Cl)C4=CC(=O)[C@@H]5C[C@@H]5[C@]4(C)[C@H]3CC[C@@]21C
Cc1ccc(C(C)(C)C)c(O)c1
NC1CCCCC1
CC(C)(O)c1ccc(CNC(=O)c2cccnc2Oc2ccc(F)cc2)cc1
C/C=C/C=C/C(=O)O
CC(C)(C)c1ccccc1
S=c1[nH]c2ccccc2s1
O=C(NS(=O)(=O)/C=C/c1cccs1)c1ccc(F)cc1Br
CCOCCOCCO
CC(C)c1cccc(C(C)C)c1
Nc1nc(Cl)nc2c1ncn2[C@H]1C[C@H](O)[C@@H](CO)O1
CCN(CC)CCOc1ccc(C(=C(Cl)c2ccccc2)c2ccccc2)cc1
COC(=O)CCCC(=O)OC
OCC(CO)n1cnc(-c2ccc(F)cc2)c1-c1ccnc(Oc2ccccc2)n1
CCCC(=O)O
CC(=O)[C@@]1(O)CC[C@H]2[C@@H]3CCC4=CC(=O)CC[C@]4(C)[C@H]3CC[C@@]21C
CCc1nc(N)nc(N)c1-c1ccc(Cl)cc1
O=C1NC(=O)C(c2ccccc2)(c2ccccc2)N1
Oc1ccccc1O
CCCCCCCCCC[N+](C)(C)[O-]

AC50, active:
CC(=O)O[C@]1(C(C)=O)CC[C@H]2[C@@H]3C=C(Cl)C4=CC(=O)[C@@H]5C[C@@H]5[C@]4(C)[C@H]3CC[C@@]21C 100 µM and 145 µM
O=C(N[C@@H](c1ccccc1)[C@@H]1CCCCN1)c1cccc(C(F)(F)F)c1Cl 55.9 µM
CCN(CC)CCOc1ccc(C(=C(Cl)c2ccccc2)c2ccccc2)cc1 9.35 µM

Biological target: Bile acid receptor (Homo sapiens) (UniProt Q96RI1)
Experiment: ATG_IR1_CIS: Attagene CIS-FACTORIAL HepG2 Assay for human Nuclear Receptor Subfamily 1 Group H Member 4 (NR1H4), IR1 submotif (AID 2282946)
Settings: IR1 reporter transcription, actives raise or lower the signal
Outline: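 Transient MRTU transfection, HepG2; 24 h dosing; RNA → RT-PCR → 6-FAM primer extension → HpaI digest → capillary electrophoresis fluorescence. Gain/loss of signal fitted relative to DMSO.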

Bile acid receptor (Homo sapiens), sequence (Q96RI1 whole entry, looked up): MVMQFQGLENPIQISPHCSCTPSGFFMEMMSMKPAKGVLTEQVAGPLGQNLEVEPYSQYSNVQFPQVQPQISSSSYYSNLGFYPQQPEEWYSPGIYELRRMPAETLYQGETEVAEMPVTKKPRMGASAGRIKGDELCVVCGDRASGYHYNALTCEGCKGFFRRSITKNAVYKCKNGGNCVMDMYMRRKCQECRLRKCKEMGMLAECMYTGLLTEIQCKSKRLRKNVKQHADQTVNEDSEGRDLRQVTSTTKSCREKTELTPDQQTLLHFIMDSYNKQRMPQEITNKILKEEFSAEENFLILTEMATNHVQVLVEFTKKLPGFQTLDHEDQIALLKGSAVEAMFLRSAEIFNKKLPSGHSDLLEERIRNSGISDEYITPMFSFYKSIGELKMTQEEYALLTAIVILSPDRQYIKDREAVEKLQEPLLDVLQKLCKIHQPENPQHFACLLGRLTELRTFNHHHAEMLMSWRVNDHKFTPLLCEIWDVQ

outcome, inactive:
CC(COCC(C)OC(=O)c1ccccc1)OC(=O)c1ccccc1 (centres undefined)
COc1ccc(C(=O)Nc2nc3ccccc3c(NCc3ccccc3)c2C#N)cc1
O=C(O)c1cccnc1
Cc1ccc(C(C)(C)C)c(O)c1
S=c1[nH]c2ccccc2s1
O=C(NS(=O)(=O)/C=C/c1cccs1)c1ccc(F)cc1Br
O=C(N[C@@H](c1ccccc1)[C@@H]1CCCCN1)c1cccc(C(F)(F)F)c1Cl
CC(C)c1cccc(C(C)C)c1
Nc1nc(Cl)nc2c1ncn2[C@H]1C[C@H](O)[C@@H](CO)O1
CCN(CC)CCOc1ccc(C(=C(Cl)c2ccccc2)c2ccccc2)cc1
COC(=O)CCCC(=O)OC
CCc1nc(N)nc(N)c1-c1ccc(Cl)cc1

AC50, active:
CCN(CC)CCOc1ccc(C(=C(Cl)c2ccccc2)c2ccccc2)cc1 5.65 µM and 4.78 µM
